Screens: PubChem BioAssay, several laboratories
PP5 inh – blocks human protein phosphatase 5 activity; P53041; purified PP5c, OMFP substrate fluorescence; inhibition, % at 6.7 µM; 320,000 compounds, 0.18% hits; AID 1987;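 active means inhibition above the campaign's mean inhibition across all tested compounds plus 3 SD, cut at about 9.5% in these data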;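 further: 0% = DMSO only and 100% = 100 µM cantharidin control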
Beta cell apopt – blocks beta cell apoptosis; INS-1E cytokine-induced death, ATP luminescence, 48 h; percent of positive-control rescue, neutral wells zero; protection from apoptosis, % (concentration not given with the values); 300,000 compounds, 0.8% hits;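 active means Every replicate reaches about 75%, or at least half do and their mean reaches it too, limit read from the data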;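 further: 0% = cytokine-treated negative control wells and 100% = positive control rescue; higher means more ATP so stronger rescue from cytokine killing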
CSC inhib – blocks cancer stem cells | cancer stem cell-like cells viability, luminescence | 300,000 compounds, 1.1% hits | inhibition, % at 7.5 µM; in the data active means inhibition above about 75%; tested in HMLE shEcad cells
PP1 counter – counter-screen for PP5 inhibitors: inhibitors of human PP1-alpha. P62136. purified PP1alpha, OMFP fluorescence. inhibition, % at 6.7 µM. 320,000 compounds, 0.9% hits;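 active means inhibition above the mean inhibition of all tested compounds plus 3 SD, computed separately for each screening campaign, cut at about 15% in these data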
Target sequence (P62136 whole entry, looked up): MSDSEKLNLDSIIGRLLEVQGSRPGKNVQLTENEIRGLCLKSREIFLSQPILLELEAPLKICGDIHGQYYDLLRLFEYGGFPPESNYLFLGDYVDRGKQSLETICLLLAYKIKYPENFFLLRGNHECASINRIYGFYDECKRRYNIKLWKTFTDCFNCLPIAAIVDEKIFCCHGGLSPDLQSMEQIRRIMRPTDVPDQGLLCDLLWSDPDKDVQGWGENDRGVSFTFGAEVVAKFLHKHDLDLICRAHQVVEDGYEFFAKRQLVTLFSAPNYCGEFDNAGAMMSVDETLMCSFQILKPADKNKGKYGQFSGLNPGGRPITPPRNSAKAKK
SKKanGAS inh – SKKanGAS growth inhibition | S. pyogenes SKKanGAS, kanamycin growth, BacTiter-Glo, 6 h | inhibition, % at 7.5 µM | 300,000 compounds, 1.3% hits;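 active means mean replicate score, as percent of positive control median, at least 50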;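 further: strain carries kanamycin resistance gene driven by streptokinase promoter and grows in 40 µg/ml kanamycin; loss of luminescence reflects streptokinase promoter inhibition or plain growth inhibition; 0% = median of DMSO wells and 100% = positive control at its reference dose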
Numbers without * were called inactive. This is a sample that favours compounds with a hit; in the whole collection about 3.1% have one here.

`C=CCC1(CC=C)CCCN1C(=O)c1cc(COc2ccc(C)nc2)on1` gave PP5 inh 2.2, Beta cell apopt 105.3*, CSC inhib 2.7, PP1 counter -3.0 and SKKanGAS inh -1.0.
Screening Cc1cc(C)c2sc(N(CCCN(C)C)C(=O)c3ccc(S(=O)(=O)N(C)Cc4ccccc4)cc3)nc2c1 returned PP5 inh 2.4, CSC inhib -6.7, PP1 counter 10.0 and SKKanGAS inh 22.3.
For Cc1cccc(NC(=O)c2ccc(COc3ccccc3)o2)n1 the results were PP5 inh -0.8, Beta cell apopt -1.9, CSC inhib 21.7, PP1 counter 0.5 and SKKanGAS inh 12.8.
Screening COc1ccc(NC(=O)CN(C)C(=O)C2CC(=O)N(c3ccc4c(c3)OCCO4)C2)cc1 (stereo not given) returned PP5 inh -0.8, Beta cell apopt -6.4, CSC inhib -8.5, PP1 counter -0.7 and SKKanGAS inh -4.3.
`COc1ccc(Cn2c(-c3ccccc3)nc3c(c(=O)c4ccccc4n3C)c2=O)cc1` gave PP5 inh 0.8, Beta cell apopt 9.0, CSC inhib 14.3, PP1 counter 4.5 and SKKanGAS inh 20.1.
Screening O=S(=O)(Nc1nc2ccccc2nc1Nc1ccc(N2CCOCC2)cc1)c1cc(Cl)ccc1Cl returned PP5 inh 1.1, Beta cell apopt 84.3*, CSC inhib 86.2*, PP1 counter 1.1 and SKKanGAS inh 40.9.
`CC(C)Cn1c(SCC(=O)N2CCc3ccccc3C2)nc2cc(Cl)ccc2c1=O` gave PP5 inh 0.1, Beta cell apopt 114.9*, CSC inhib 32.2, PP1 counter 0.6 and SKKanGAS inh 36.7.
Screening COc1cc(C(=O)NC(=S)Nc2ccccc2N2CCOCC2)cc(OC)c1OC returned PP5 inh 3.1, Beta cell apopt 17.5, CSC inhib 14.0, PP1 counter 1.2 and SKKanGAS inh -9.6.
`CCN(CC)C(=O)Nc1ccc(Br)cc1` gave PP5 inh -2.3, Beta cell apopt -2.3, CSC inhib -12.3, PP1 counter -1.8 and SKKanGAS inh 0.2.
O=C(NNC(=O)c1ccccc1OCc1ccc(F)cc1)c1ccncc1 was read as PP5 inh -0.3, Beta cell apopt -5.8, CSC inhib -12.4, PP1 counter -6.8 and SKKanGAS inh -3.1.
Cc1ccc(C(=O)NCC(=O)NCC(c2cccs2)N(C)C)cc1C (stereo not given) was read as Beta cell apopt -11.6 and CSC inhib -22.2.
Screening O=C(N/N=C/c1c[nH]c2ccccc12)c1cc(-c2ccc(-c3ccccc3)cc2)n[nH]1 returned PP5 inh 3.9, Beta cell apopt 19.2, CSC inhib -9.5, PP1 counter 10.4 and SKKanGAS inh 92.3*.
For COc1ccc(C2/C=C\CN(C(=O)c3ccccc3)[C@H](Cc3ccccc3)C(=O)N2Cc2ccc(F)cc2)cc1 (stereo not given in full) the results were PP5 inh 5.5, Beta cell apopt 93.7*, CSC inhib 26.1, PP1 counter 12.2 and SKKanGAS inh 18.0.
Screening O=C(CCC(=O)Nc1cccc(Cl)c1)N/N=C/c1cc([N+](=O)[O-])ccc1O returned PP5 inh 3.2, Beta cell apopt 28.9, CSC inhib 13.6, PP1 counter 2.5 and SKKanGAS inh 99.7*.
Cc1c(Cl)cccc1N/C(=N/S(=O)(=O)c1cccs1)c1ccccc1 was read as PP5 inh -1.6, Beta cell apopt 2.0, CSC inhib -5.0, PP1 counter -1.3 and SKKanGAS inh -19.7.
`COC(=O)c1ccc(Cn2nnc3c(=O)[nH]c(C4CCN(S(=O)(=O)c5cc(C)ccc5C)CC4)nc32)cc1` gave PP5 inh 5.5, PP1 counter 16.3* and SKKanGAS inh 31.3.
Screening O=C(/C=C/c1ccc(Br)o1)Nc1nccs1 returned PP5 inh -0.9, Beta cell apopt 2.1, CSC inhib 9.7, PP1 counter 8.6 and SKKanGAS inh -7.1.
For COc1ccc(-c2[nH]ncc2N=Nc2ccccc2)cc1 the results were PP5 inh 6.8, Beta cell apopt -14.0, CSC inhib 94.0*, PP1 counter 3.6 and SKKanGAS inh 29.3.
Screening COc1ccccc1CN(C)CC(=O)Nc1ccccc1-c1ccccc1 returned PP5 inh -2.1, Beta cell apopt -1.7, CSC inhib 25.6, PP1 counter -0.2 and SKKanGAS inh 1.6.
Screening CCC/C(=C1/c2ccccc2C(=O)N1c1ccccc1)c1ccc2c(c1)OCCO2 returned PP5 inh 2.9, Beta cell apopt -10.9, CSC inhib 88.8* and PP1 counter -0.5.
O=C(O)/C(=C\c1ccc(Cl)cc1)c1ccc(F)cc1 was read as PP5 inh -1.2, Beta cell apopt -4.4, CSC inhib -14.0, PP1 counter 0.3 and SKKanGAS inh 2.4.
Screening COc1cc(CNCCO)cc(Cl)c1OCc1ccc(Cl)cc1Cl returned PP5 inh 2.0, Beta cell apopt 108.3*, CSC inhib 6.7, PP1 counter 2.6 and SKKanGAS inh 13.1.
For Cc1cc(=O)oc2c3c(cc(OCC(=O)NC4CC4)c12)OC(C)(C)CC3 the results were PP5 inh 0.8, Beta cell apopt 1.7, CSC inhib -12.9, PP1 counter 0.2 and SKKanGAS inh 88.0*.
Screening O=C(NC1CC2CCCC(C1)N2C(=O)Nc1cccc(F)c1)C1CC1 (stereo not given) returned PP5 inh 0.9, Beta cell apopt -15.9, CSC inhib -18.1, PP1 counter -1.7 and SKKanGAS inh 0.8.
Cc1nc(Nc2nc(-c3ccccc3)cc(=O)[nH]2)nc2ccccc12 was read as PP5 inh 1.4, Beta cell apopt 3.1, PP1 counter 4.7 and SKKanGAS inh 81.5*.
`Clc1cccc(Cl)c1C1Nc2cccc3cccc(c23)N1` gave PP5 inh 4.3, Beta cell apopt 6.1, CSC inhib 10.9, PP1 counter 1.9 and SKKanGAS inh 58.8*.
Screening CCN(CC)CCN1c2ccccc2Sc2ccccc21 returned PP5 inh 1.3, Beta cell apopt 1.4, CSC inhib 7.0, PP1 counter 3.9 and SKKanGAS inh -5.2.
For CC(=O)NN1C(=O)c2ccc3c4c(ccc(c24)C1=O)C(=O)N(NC(C)=O)C3=O the results were PP5 inh 3.5, Beta cell apopt 108.3*, CSC inhib 41.8, PP1 counter -5.6 and SKKanGAS inh 22.2.
For Cc1ccc(NC(=O)c2cc(-c3cccc(O)c3)on2)cc1C the results were PP5 inh 3.6, Beta cell apopt 1.8, CSC inhib 80.4*, PP1 counter 0.0 and SKKanGAS inh 0.1.
For CC1CCCCC12NC(=O)N(CC(=O)NCCc1ccc(F)cc1)C2=O (stereo not given) the results were PP5 inh -0.1 and PP1 counter -4.9.
`O=C(O)CCN1C(=O)/C(=C\c2ccc(OCc3ccccc3)c(OCc3ccccc3)c2)SC1=S` gave PP5 inh 0.5, Beta cell apopt 1.1, CSC inhib 20.8, PP1 counter -1.4 and SKKanGAS inh 20.1.
`O=C(NCC1COc2ccccc2O1)c1cccc(S(=O)(=O)NCc2ccccc2)c1` (stereo not given) gave PP5 inh 1.4, Beta cell apopt 104.6*, CSC inhib 18.7, PP1 counter -0.9 and SKKanGAS inh -2.6.
